# High-throughput results as filed in PubChem.
# CYP2C19 inh: inhibitors of human CYP2C19. inhibition, % at 5 µM. CYP2C19 Supersomes, luciferin-H EGE luminescence, 30 min. 96,000 tested, 21% active;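 active = CYP2C19 inhibition above a set limit at 5 µM in the primary screen, cut at about 50% in these data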;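 also: plate controls were negative control wells for no effect and 2.5 mM tranylcypromine positive control for full effect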
# Target sequence (P33261 whole entry, looked up): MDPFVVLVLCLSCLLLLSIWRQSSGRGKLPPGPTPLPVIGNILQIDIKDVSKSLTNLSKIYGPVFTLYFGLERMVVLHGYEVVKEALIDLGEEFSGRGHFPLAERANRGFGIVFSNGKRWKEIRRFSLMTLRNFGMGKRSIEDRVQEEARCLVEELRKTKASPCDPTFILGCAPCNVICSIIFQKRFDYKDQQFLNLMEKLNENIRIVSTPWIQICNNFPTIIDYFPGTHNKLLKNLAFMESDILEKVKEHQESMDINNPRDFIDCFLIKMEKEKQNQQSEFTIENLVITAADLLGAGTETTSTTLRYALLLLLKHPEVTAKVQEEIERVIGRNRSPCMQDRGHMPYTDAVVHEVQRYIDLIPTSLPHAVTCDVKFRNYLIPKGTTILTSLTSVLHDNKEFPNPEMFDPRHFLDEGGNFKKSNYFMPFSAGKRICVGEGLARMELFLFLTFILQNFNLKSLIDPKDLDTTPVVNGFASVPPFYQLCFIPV
# PostGolgi ctrl: yeast control strain growth, post-Golgi counter-screen | inhibition, % at 10 µM | efflux-deficient yeast background strain, growth absorbance A615, 16 h | 98,000 tested, 5% active
# CYP2C19 activ: increases human CYP2C19 enzyme activity; P33261; recombinant CYP2C19, luciferin-H EGE luminescence; hits give high values; 0 = fully inhibited enzyme, 1 = untreated enzyme; activation factor at 5 µM; 96,000 tested, under 10 active;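 active = activation factor of at least 2 at 5 µM in the primary screen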;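 also: 0 = wells with 2.5 mM tranylcypromine and 1 = vehicle-only wells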
# CYP2C9 inh: blocks human cytochrome P450 2C9. P11712. CYP2C9 Supersomes, luciferin-H conversion, luminescence. inhibition, % at 5 µM. 96,000 tested, 20% active. AID 777;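 active = blocking of liver enzyme CYP2C9 beyond about 50% at 5 µM, limit read from the data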
# CYP2C9 act: CYP2C9 (human) activation | P11712 | AID 1024 | 96,000 tested, 1.4% active | recombinant CYP2C9, luciferin-H conversion, luminescence; hits give high values; factor 1 = untreated enzyme, 0 = blocked | activation factor at 5 µM;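 active = activation factor of 2 or more for CYP2C9 at a 5 µM dose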;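 also: 0 = sulfaphenazole-blocked wells and 1 = vehicle-only wells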
# PostGolgi yeast: growth inhibition of a yeast mutant, post-Golgi transport screen; post-Golgi transport phenotypic cell assay; inhibition, % at 10 µM; 98,000 tested, 0.9% active; AID 739;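 also: yeast cells grown in 1536-well plates; yeast grown about 18 h at 30C before absorbance read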
# * hit, by the source's call; . = not tested or not shown. An excerpt weighted towards active compounds, which were near 32% of everything screened. Rule as the data show it, unless noted: active = inhibition above about 30%; inactive = the rest.
SMILES,CYP2C19 inh,PostGolgi ctrl,CYP2C19 activ,CYP2C9 inh,CYP2C9 act,PostGolgi yeast
Cn1c(=O)c2c(nc(CN3CCN(c4ccccc4)CC3)n2Cc2c(F)cccc2Cl)n(C)c1=O,27,28,0.7,29,0.7,3
CSc1nc(N(C)NC(=O)c2ccc(F)cc2)c2ccccc2n1,12,5,0.9,27,0.7,1
Cc1ccc(Cl)cc1N(Cc1ccc(C(=O)NCc2cccnc2)cc1)S(=O)(=O)c1ccccc1,36,22,0.6,58*,0.4,-4
CC(C)c1ccc(/C=c2\sc3nc(-c4ccncc4)nn3c2=O)cc1,27,15,0.7,58*,0.4,11
COc1ccccc1NC(=O)CSc1nc(C)c2c(c1C#N)CCCC2,22,13,0.8,19,0.8,-1
N#Cc1ccc(OCc2nnc(SCC(=O)N3CCCc4ccccc43)n2-c2ccccc2)cc1,85*,-2,0.1,87*,0.1,-5
O=C(NNC(=O)C1CCCCC1)C(=O)NC1CCCCC1,-15,1,1.1,-7,1.1,5
O=[N+]([O-])c1cccc(/C=N/Nc2nccnc2Cl)c1,60*,7,0.4,20,0.8,2
Cc1ccc(CNc2nc(N)c([N+](=O)[O-])c(Nc3cccc(F)c3)n2)cc1,50*,46*,0.5,65*,0.3,-6
N=c1c2c(-c3ccccc3)c(-c3ccccc3)n(Cc3ccco3)c2ncn1Cc1ccccc1,26,34*,0.7,19,0.8,75*
COc1cccc(-n2nnnc2SCC(=O)NCc2ccco2)c1,13,6,0.9,-28,1.3,11
Cn1nnc2cc(C(=O)NCc3ccc4c(c3)OCO4)ccc21,52*,2,0.5,25,0.8,-1
COc1cc(NC(=O)Cn2c(C)cc3ccccc3c2=O)cc(OC)c1OC,7,2,0.9,10,0.9,-3
CCOC(=O)c1ccc2c(c1)NC(=O)C(N1CCN(c3ccc(OC)cc3)CC1)S2 (stereo unspecified),-14,22,1.1,1,1,1
O=C(COC(=O)c1ccccc1OCc1ccc(Cl)cc1)NC1CC1,75*,15,0.3,62*,0.4,4
CN1CCN(/C=N/c2c(C#N)cnn2C)CC1,-13,1,1.1,-3,1,-1
COCCN(CC(=O)NCc1ccc(F)cc1)C(=O)CCC(=O)Nc1nccs1,1,7,1,12,0.9,0
O=C(CNS(=O)(=O)c1ccc(F)cc1)Nc1ccc(C(F)(F)F)cc1,65*,5,0.4,55*,0.4,3
Clc1ccc(CSc2nccn2Cc2ccccc2)cc1,93*,-1,0.1,-9,1.1,0
CC(=O)c1ccc(OCC(O)CN(C)Cc2cccs2)cc1 (stereo unspecified),19,3,0.8,-2,1,3
Cc1nn(-c2ncc(C(F)(F)F)cc2Cl)c(=O)n1-c1ccccc1Cl,5,10,0.9,-14,1.1,-5
Clc1ccc(CSc2nnc(Cn3cnc4ccccc43)o2)cc1,45,27,0.5,67*,0.3,10
Cc1ccc(NC(=S)NCCN2CCOCC2)cc1C,48,-3,0.5,12,0.9,0
Cc1ccc2c(c1)CCCN2C(=O)c1ccc2c(c1)OCO2,90*,1,0.1,40,0.6,-15
CC(NC(=O)c1ccccc1)c1nc2ccccc2n1Cc1ccccc1F (stereo unspecified),48,11,0.5,60*,0.4,-5
COc1ccc(C(N)CCc2ccco2)cc1 (stereo unspecified),30,3,0.7,14,0.9,2
O=C(NCCOc1ccccc1)c1ccc2c(c1)OCO2,86*,4,0.1,59*,0.4,5
COc1cccc2c(=O)n(CC(=O)N3CCCCC3)ccc12,26,6,0.7,-24,1.2,-4
CC1CN(C(=O)c2cc3c(=O)n4ccccc4nc3s2)CC(C)O1 (stereo unspecified),8,7,0.9,17,0.8,11
O=S(=O)(NCc1ccncc1)c1ccc(S(=O)(=O)NCC2CCCO2)cc1 (stereo unspecified),56*,-2,0.4,89*,0.1,-3
